Reference: the supplement of paper PMC7411054
Where a name gives a salt, the structure may show the parent alone.

Experiments:
Settings in all cases: treatment time: 24 h
A549-ACTB-RAB5A [1] = experiment: lowest phenotypically active concentration; higher = less potent
Summary of the method: (§1)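 After 24 h at 0.3, 1, 3 or 9 µM, with four wells per treatment, fifteen gene-edited A549, HepG2 and WPMY1 reporter lines carrying BFP, GFP and RFP/FusionRed were imaged live. Each well's live-cell features were expressed relative to solvent control wells. Deviation required ≥3 of 4 wells past the 95th percentile of control Euclidean distances, and reproducibility a median replicate Pearson correlation over the 95th percentile of non-replicates. Phenotypic activity rested on both.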

A549-GM130-SQSTM1 [2] = experiment: as above
Summary of the method: as §1

A549-TUBA1B-RELA [3] = experiment: as above
Summary of the method: as §1

HepG2-ACTB-RAB5A [4] = experiment: as above
Summary of the method: as §1

HepG2-TP53BP1-CLTA [5] = experiment: as above
Summary of the method: as §1

A549-ACTB-RAB5A [6] = experiment: phenotypically active (imaging signature differs from DMSO and reproducible) at any of 0.3-9 uM (binary (1 = active, 0 = inactive)); higher = active
Summary of the method: as §1

A549-CANX-COX4 = experiment: as above
Summary of the method: as §1

A549-GM130-SQSTM1 [7] = experiment: as above
Summary of the method: as §1

A549-TP53BP1-CLTA = experiment: as above
Summary of the method: as §1

A549-TUBA1B-RELA [8] = experiment: as above
Summary of the method: as §1

HepG2-ACTB-RAB5A [9] = experiment: as above
Summary of the method: as §1

HepG2-CANX-COX4 = experiment: as above
Summary of the method: as §1

HepG2-GM130-SQSTM1 = experiment: as above
Summary of the method: as §1

HepG2-TP53BP1-CLTA [10] = experiment: as above
Summary of the method: as §1

HepG2-TUBA1B-RELA = experiment: as above
Summary of the method: as §1

WPMY1-ACTB-RAB5A = experiment: as above
Summary of the method: as §1

WPMY1-CANX-COX4 = experiment: as above
Summary of the method: as §1

WPMY1-GM130-SQSTM1 = experiment: as above
Summary of the method: as §1

WPMY1-TP53BP1-CLTA = experiment: as above
Summary of the method: as §1

WPMY1-TUBA1B-RELA = experiment: as above
Summary of the method: as §1

Row | Compound | lowest phenotypically active concentration (A549-ACTB-RAB5A [1]) | lowest phenotypically active concentration (A549-GM130-SQSTM1 [2]) | lowest phenotypically active concentration (A549-TUBA1B-RELA [3]) | lowest phenotypically active concentration (HepG2-ACTB-RAB5A [4]) | lowest phenotypically active concentration (HepG2-TP53BP1-CLTA [5]) | phenotypically active (A549-ACTB-RAB5A [6]) | phenotypically active (A549-CANX-COX4) | phenotypically active (A549-GM130-SQSTM1 [7]) | phenotypically active (A549-TP53BP1-CLTA) | phenotypically active (A549-TUBA1B-RELA [8]) | phenotypically active (HepG2-ACTB-RAB5A [9]) | phenotypically active (HepG2-CANX-COX4) | phenotypically active (HepG2-GM130-SQSTM1) | phenotypically active (HepG2-TP53BP1-CLTA [10]) | phenotypically active (HepG2-TUBA1B-RELA) | phenotypically active (WPMY1-ACTB-RAB5A) | phenotypically active (WPMY1-CANX-COX4) | phenotypically active (WPMY1-GM130-SQSTM1) | phenotypically active (WPMY1-TP53BP1-CLTA) | phenotypically active (WPMY1-TUBA1B-RELA)
1 | O=C(NOC[C@H](O)CO)c1ccc(F)c(F)c1Nc1ccc(I)cc1F | ≤ 0.3 µM | ≤ 0.3 µM | 1 µM | ≤ 0.3 µM | ≤ 0.3 µM | 1 (active) | 1 (active) | 1 (active) | 1 (active) | 1 (active) | 1 (active) | 1 (active) | 1 (active) | 1 (active) | 1 (active) | 1 (active) | 0 (inactive) | 1 (active) | 1 (active) | 0 (inactive)
2 | CNC(=O)c1cc(Oc2ccc(NC(=O)Nc3ccc(Cl)c(C(F)(F)F)c3)cc2)ccn1 [sorafenib] | 3 µM | 9 µM | 9 µM | 9 µM | 9 µM | 1 (active) | 1 (active) | 1 (active) | 1 (active) | 1 (active) | 1 (active) | 1 (active) | 1 (active) | 1 (active) | 1 (active) | 1 (active) | 1 (active) | 1 (active) | 0 (inactive) | 1 (active)
3 | O=C(Nc1cccnc1)N1CCC(Cc2cccc(Oc3ccc(C(F)(F)F)cn3)c2)CC1 | 9 µM | 3 µM | 9 µM | 9 µM | 9 µM | 1 (active) | 1 (active) | 1 (active) | 1 (active) | 1 (active) | 1 (active) | 0 (inactive) | 0 (inactive) | 1 (active) | 1 (active) | 0 (inactive) | 0 (inactive) | 1 (active) | 0 (inactive) | 0 (inactive)
4 | CNc1nc(-c2ccc3c(N)n[nH]c3c2)cc(N2C[C@@H](C(=O)NC3CCCCC3)CC[C@H]2C)n1 | 1 µM | 1 µM | 3 µM |  | 3 µM | 1 (active) | 1 (active) | 1 (active) | 1 (active) | 1 (active) | 0 (inactive) | 1 (active) | 1 (active) | 1 (active) | 1 (active) | 1 (active) | 1 (active) | 1 (active) | 1 (active) | 1 (active)
5 | CC[C@]12CCCN3CCc4c(n(c5ccccc45)C(=O)C1)[C@@H]32 [Eburnamonine (-)] | 9 µM | 9 µM | 9 µM | 9 µM | 9 µM | 1 (active) | 1 (active) | 1 (active) | 1 (active) | 1 (active) | 1 (active) | 0 (inactive) | 0 (inactive) | 1 (active) | 1 (active) | 1 (active) | 1 (active) | 0 (inactive) | 1 (active) | 1 (active)
6 | CN1CCN(C(=O)CN[C@H]2C[C@@H]2c2ccc(OCc3ccccc3)cc2)CC1 [RN 1 dihydrochloride] | 3 µM | 9 µM | 3 µM | 9 µM | 9 µM | 1 (active) | 1 (active) | 1 (active) | 1 (active) | 1 (active) | 1 (active) | 0 (inactive) | 1 (active) | 1 (active) | 1 (active) | 1 (active) | 1 (active) | 1 (active) | 1 (active) | 1 (active)
7 | CC(=O)Nc1ccc(C(=O)Nc2ccccc2N)cc1 | 1 µM | 1 µM | 1 µM | 3 µM | 1 µM | 1 (active) | 1 (active) | 1 (active) | 1 (active) | 1 (active) | 1 (active) | 1 (active) | 1 (active) | 1 (active) | 1 (active) | 1 (active) | 1 (active) | 1 (active) | 1 (active) | 1 (active)
8 | CN1CCN([C@H]2CC[C@H](n3cc(-c4ccc(Oc5ccccc5)cc4)c4c(N)ncnc43)CC2)CC1 | ≤ 0.3 µM | ≤ 0.3 µM | ≤ 0.3 µM | ≤ 0.3 µM | 1 µM | 1 (active) | 1 (active) | 1 (active) | 1 (active) | 1 (active) | 1 (active) | 1 (active) | 1 (active) | 1 (active) | 1 (active) | 1 (active) | 0 (inactive) | 1 (active) | 1 (active) | 1 (active)
9 | CC(C)(C)c1nc(-c2cccc(NS(=O)(=O)c3c(F)cccc3F)c2F)c(-c2ccnc(N)n2)s1 [dabrafenib] | ≤ 0.3 µM | ≤ 0.3 µM | ≤ 0.3 µM | 3 µM | ≤ 0.3 µM | 1 (active) | 1 (active) | 1 (active) | 1 (active) | 1 (active) | 1 (active) | 1 (active) | 1 (active) | 1 (active) | 1 (active) | 1 (active) | 1 (active) | 0 (inactive) | 0 (inactive) | 1 (active)
10 | Cc1cc2c(F)c(Oc3ncnn4cc(OC[C@@H](C)O)c(C)c34)ccc2[nH]1 [brivanib] | 9 µM | 9 µM | 9 µM | 9 µM | 9 µM | 1 (active) | 1 (active) | 1 (active) | 1 (active) | 1 (active) | 1 (active) | 1 (active) | 1 (active) | 1 (active) | 1 (active) | 1 (active) | 1 (active) | 0 (inactive) | 1 (active) | 1 (active)
11 | COc1cc2c(N3CCN(C(=O)Nc4ccc(OC(C)C)cc4)CC3)ncnc2cc1OCCCN1CCCCC1 [tandutinib] | 9 µM | 3 µM | 9 µM | 9 µM | 9 µM | 1 (active) | 1 (active) | 1 (active) | 1 (active) | 1 (active) | 1 (active) | 1 (active) | 1 (active) | 1 (active) | 1 (active) | 1 (active) | 1 (active) | 1 (active) | 0 (inactive) | 1 (active)
12 | COc1cc2nc(N3CCN(C(=O)C4COc5ccccc5O4)CC3)nc(N)c2cc1OC (configuration not stated) [doxazosin] | 9 µM | 9 µM | 3 µM | 9 µM | 9 µM | 1 (active) | 1 (active) | 1 (active) | 1 (active) | 1 (active) | 1 (active) | 0 (inactive) | 1 (active) | 1 (active) | 1 (active) | 1 (active) | 1 (active) | 1 (active) | 1 (active) | 0 (inactive)
13 | Cc1nc(Nc2ncc(C(=O)Nc3c(C)cccc3Cl)s2)cc(N2CCN(CCO)CC2)n1 [dasatinib] | ≤ 0.3 µM | ≤ 0.3 µM | 1 µM | ≤ 0.3 µM | ≤ 0.3 µM | 1 (active) | 1 (active) | 1 (active) | 1 (active) | 1 (active) | 1 (active) | 1 (active) | 1 (active) | 1 (active) | 1 (active) | 1 (active) | 1 (active) | 1 (active) | 1 (active) | 1 (active)
14 | Cc1ccc(NC(=O)CCCCCC(=O)Nc2ccccc2N)cc1 | 1 µM | 1 µM | 3 µM | 1 µM | 3 µM | 1 (active) | 1 (active) | 1 (active) | 1 (active) | 1 (active) | 1 (active) | 1 (active) | 1 (active) | 1 (active) | 1 (active) | 1 (active) | 1 (active) | 1 (active) | 1 (active) | 1 (active)
15 | COc1cc2c(NC3CCN(C(C)C)CC3)nc(N3CCC(F)(F)CC3)nc2cc1OCCCN1CCCC1 | ≤ 0.3 µM | ≤ 0.3 µM | ≤ 0.3 µM | ≤ 0.3 µM | 1 µM | 1 (active) | 1 (active) | 1 (active) | 1 (active) | 1 (active) | 1 (active) | 1 (active) | 1 (active) | 1 (active) | 1 (active) | 1 (active) | 1 (active) | 1 (active) | 1 (active) | 1 (active)
16 | CC[C@H](CO)Nc1nc(NCc2ccccc2)c2ncn(C(C)C)c2n1 [Roscovitine] | ≤ 0.3 µM | ≤ 0.3 µM | ≤ 0.3 µM | 9 µM | 3 µM | 1 (active) | 1 (active) | 1 (active) | 1 (active) | 1 (active) | 1 (active) | 1 (active) | 1 (active) | 1 (active) | 1 (active) | 1 (active) | 1 (active) | 0 (inactive) | 1 (active) | 1 (active)
17 | CN(C)CCCN1c2ccccc2Sc2ccc(Cl)cc21 [chlorpromazine] | 3 µM | 3 µM | 3 µM |  | 9 µM | 1 (active) | 1 (active) | 1 (active) | 1 (active) | 1 (active) | 0 (inactive) | 1 (active) | 1 (active) | 1 (active) | 1 (active) | 1 (active) | 1 (active) | 0 (inactive) | 1 (active) | 1 (active)
18 | CCN(CC)CCNc1ccc(CO)c2sc3ccccc3c(=O)c12 [hycanthone] | 9 µM | 9 µM | 9 µM | 9 µM | 9 µM | 1 (active) | 1 (active) | 1 (active) | 1 (active) | 1 (active) | 1 (active) | 0 (inactive) | 1 (active) | 1 (active) | 1 (active) | 1 (active) | 1 (active) | 1 (active) | 1 (active) | 1 (active)
19 | CN1CCCC(n2nc(Cc3ccc(Cl)cc3)c3ccccc3c2=O)CC1 (configuration not stated) [azelastine] | 3 µM | 9 µM | 3 µM | 9 µM | 9 µM | 1 (active) | 1 (active) | 1 (active) | 1 (active) | 1 (active) | 1 (active) | 0 (inactive) | 1 (active) | 1 (active) | 1 (active) | 1 (active) | 1 (active) | 1 (active) | 1 (active) | 1 (active)
20 | O=C1N=C(NCc2cccs2)S/C1=C\c1ccc2ncccc2c1 | 3 µM | 1 µM | 3 µM |  | 3 µM | 1 (active) | 1 (active) | 1 (active) | 1 (active) | 1 (active) | 0 (inactive) | 1 (active) | 1 (active) | 1 (active) | 1 (active) | 1 (active) | 1 (active) | 1 (active) | 1 (active) | 1 (active)
21 | Nc1ncnc(Nc2ccc(OCc3ccccc3)c(Cl)c2)c1/C=N/OCCN1CCOCC1 | 3 µM | 3 µM | 1 µM | 9 µM | 9 µM | 1 (active) | 1 (active) | 1 (active) | 1 (active) | 1 (active) | 1 (active) | 0 (inactive) | 1 (active) | 1 (active) | 1 (active) | 0 (inactive) | 0 (inactive) | 0 (inactive) | 0 (inactive) | 0 (inactive)
22 | CC(C)CNc1nc(-c2cccc3ncccc23)cn2c(-c3ccc(C(=O)NC4CC4)cc3)cnc12 | ≤ 0.3 µM | ≤ 0.3 µM | ≤ 0.3 µM | 1 µM | 1 µM | 1 (active) | 1 (active) | 1 (active) | 1 (active) | 1 (active) | 1 (active) | 1 (active) | 1 (active) | 1 (active) | 1 (active) | 1 (active) | 0 (inactive) | 1 (active) | 1 (active) | 0 (inactive)
